Screens from PubChem.
A549 tox: kills or reduces viability of A549 cells in Nrf2 counter-screen | A549 ARE-Fluc cells, CellTiter-Fluor viability, 18-24 h | 390,000 tested, 0.16% active | AID 504648 | Potency, µM (highest dose often 46 µM), for inactives: top-dose activity change, negative = cytotoxicity, most hits filed as inhibitors; note: potency is the fitted concentration of half-maximal effect; % is set by controls: 0 for no effect and ±100 for the full control effect
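A549 ARE_Fluc cells in 5% FBS OPTI-MEM were exposed to compounds in concentration-response for 18-24 h at 37 deg C. Viability was read by CellTiter-Fluor fluorescence (Ex 405/Em 525) after 30 min, before the luciferase read.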
ALOX12 inh: blocks human arachidonate 12S-lipoxygenase. purified 12hLO, xylenol orange hydroperoxide absorbance. 580,000 tested, 1.1% active. P18054. Potency, µM (series often up to 108 µM), inactives show top-dose activity change, negative = inhibition, hits mostly inhibitors; note: potency is the fitted concentration of half-maximal effect; % is set by controls: 0 for no effect and ±100 for the full control effect
Target sequence (P18054 whole entry, looked up): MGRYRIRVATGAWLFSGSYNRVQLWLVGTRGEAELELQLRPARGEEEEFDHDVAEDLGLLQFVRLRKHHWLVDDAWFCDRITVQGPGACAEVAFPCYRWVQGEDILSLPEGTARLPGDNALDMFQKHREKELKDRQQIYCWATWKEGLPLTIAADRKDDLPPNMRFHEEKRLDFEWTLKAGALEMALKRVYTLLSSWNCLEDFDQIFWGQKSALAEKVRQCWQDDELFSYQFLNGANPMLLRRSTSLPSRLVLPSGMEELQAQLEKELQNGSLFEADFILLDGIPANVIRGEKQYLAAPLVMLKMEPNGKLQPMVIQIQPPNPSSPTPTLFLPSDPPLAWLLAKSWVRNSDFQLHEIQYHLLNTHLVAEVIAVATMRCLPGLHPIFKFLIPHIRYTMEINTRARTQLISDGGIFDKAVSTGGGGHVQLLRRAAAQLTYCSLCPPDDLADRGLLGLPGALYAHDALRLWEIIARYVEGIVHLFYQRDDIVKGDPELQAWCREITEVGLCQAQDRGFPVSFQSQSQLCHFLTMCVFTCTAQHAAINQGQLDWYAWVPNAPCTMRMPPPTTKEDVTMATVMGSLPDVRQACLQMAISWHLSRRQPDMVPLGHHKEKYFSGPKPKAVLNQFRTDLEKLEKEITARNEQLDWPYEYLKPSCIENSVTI
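Purified human 12hLO (150 nM final) in 25 mM Hepes, 0.01% Triton X-100, pH 7.0 was preincubated 15 min at room temperature with compound. Then 40 uM arachidonic acid was added, 30 min. Hydroperoxide was read by Fe-XO absorbance ratio 573/405 nm.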
mIDH1 inhibitor: inhibitors of human mutant IDH1 R132H; O75874; IDH1-R132H enzyme, NADPH consumption, diaphorase/resazurin fluorescence; Potency, µM (titrated, usually from 76.6 µM), for the others: top-dose activity change, negative = inhibition, usual class: inhibitors; 390,000 tested, 0.093% active; AID 602179; note: potency is the fitted concentration of half-maximal effect; % is set by controls: 0 for no effect and ±100 for the full control effect; nearly all actives have a fitted effect of over 65% in size
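IDH1-R132H (0.5 ug/mL dispensed) in pH 7.5 Tris buffer was preincubated 30 min with compound, then given a substrate mix of 0.016 mM NADPH and 2 mM alpha-KG for 80 min at room temperature; remaining NADPH was read by diaphorase/resazurin fluorescence.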
Nrf2 activator: activates Nrf2 signaling; AREc32 ARE-luciferase reporter (MCF7-derived line), luminescence, 24 h; Potency, µM (titrated, usually from 46.1 µM), for the others: top-dose activation, actives largely listed as activators; 410,000 tested, 0.31% active; note: potency is the fitted concentration of half-maximal effect; % of control where 0% means no effect; nearly all actives have a fitted effect of over 65% in size
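Each well held 1000 AREc32 cells, which were incubated with compound for 24 hr at 37 deg C after overnight attachment, and ARE reporter activity was quantified by firefly luciferase luminescence.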
Nrf2 inh: Nrf2 pathway inhibition | Potency, µM (doses to about 46 µM), for inactives: at the top dose activity change, negative = inhibition, usual class: inhibitors | A549 ARE-Fluc reporter, luciferase luminescence, 18-24 h | AID 504444 | 360,000 tested, 2.1% active; note: potency is the fitted concentration of half-maximal effect; % is set by controls: 0 for no effect and ±100 for the full control effect; nearly all actives have a fitted effect of over 60% in size
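Quantitative HTS in A549 cells stably bearing an antioxidant response element-firefly luciferase construct. Inhibition of Nrf2-driven transcription was scored by luminescence after 18-24 h of compound exposure at 37 °C.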
LDHA inh: inhibitors of human lactate dehydrogenase A; purified LDHA, NADH/diaphorase-resazurin fluorescence; active compounds read low; activity change, % (values are at about 110 or 230 µM); 480,000 tested, 0.15% active; AID 1347041; in the data active = activity change below about -30%; inconclusive = mostly about -25% to -30%;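 note: plate controls were DMSO wells for no effect and wells without enzyme for full effect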
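Human LDH5 at 2 nM final in Tris HCl pH 7.4 with 0.06 mM NADH and 0.2 mM pyruvate, reacted 5 minutes at room temperature. Remaining NADH coupled via diaphorase/resazurin; resorufin fluorescence read at 0 and 20 minutes, normalized to enzyme-free and DMSO wells.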
Active calls of the source: *; u = inconclusive; x = no result shown; [ ] = dose if it differs, or a comment. Rows were chosen to be rich in hits. Some 2.7% of all compounds tested hit in one or more screens of this group. Unless noted, calls come from the whole dose curve; as a rule, active = well fitted curve in the direction sought with a large enough effect; inconclusive = small, poorly fitted or top-dose-only effect, or another doubt; inactive = no such curve, though single readings can be large; an effect the other way counts as inactive or inconclusive.

SMILES | A549 tox | ALOX12 inh | mIDH1 inhibitor | Nrf2 activator | Nrf2 inh | LDHA inh
COc1ccc(NC(=O)CCc2c(C)c3ccc(C)cc3oc2=O)cc1 | x | 1% | x | x | x | -2
CC(C)CNCc1ccc(C(=O)O)cc1 | x | u | x | x | x | 3
O=C(O)C(c1c[nH]c2cc(F)ccc12)N1CCN(Cc2cccc3ccccc23)CC1 (stereo not given) | x | 40µM* | x | x | x | 7
CC(C)c1nnc(SCC(=O)NC2CCCCCC2)o1 | x | 12% | x | x | x | -7
COc1cccc(OCCn2cc(C(C)=O)c3ccccc32)c1 | -7% | 25µM* | 9% | 2% | u | -4
O=C1S/C(=C\c2ccc(N3CCOCC3)o2)C(=O)N1Cc1ccc(F)cc1 | 7% | x | 2% | 0% | -20% | 16
Brc1cccc(-c2nnc(-c3ccccc3)o2)c1 | 7% | -27% | 1% | 3.2µM* | u | -1
CNC(=O)c1nn(CN2CCN(Cc3ccc(OC)cc3)CC2)c(=O)c2ccccc12 | x | 11% | x | x | x | -4
O=C(C1=C(O)C(=O)N(CC2CCCO2)C1c1cccc(Cl)c1)c1ccco1 (stereo not given) | 1% | 28µM* | 7% | 5% | -5% | 11
CCNC(=O)COC(=O)c1cc(-c2ccco2)nc2ccccc12 | 5% | 7.1µM* | 2% | u | 4% | 1
COc1ccc2nc(NC(=O)c3nc(S(=O)(=O)Cc4ccccc4F)ncc3Cl)sc2c1 | u | -1% | -10% | 10µM* | 3% | -2
Cn1c2ccccc2c2cc(/C=N/NC(=O)c3cc(O)ccc3O)ccc21 | -27% | 35µM* | 7% | 0% | -15% | 5
Cc1ccc(CN2CCN(c3nc4c(c(=O)[nH]c(=O)n4C)n3C/C=C/c3ccccc3)CC2)cc1 | x | -17% | x | x | x | -10
Nc1nc2c(s1)C(c1cccc(OCc3ccccc3F)c1)CC(=O)N2 (stereo not given) | x | u | x | x | x | 64
CCCC1(c2ccccc2)NC(=O)N(CC(=O)c2[nH]c(C)c(C(=O)OCC)c2C)C1=O (stereo not given) | -16% | 0% | -3% | 9% | x | -2
Cc1ccc(NC(=O)C2CSC3(C)CCC(=O)N23)cc1S(=O)(=O)N1CCOCC1 (stereo not given) | 2% | 5% | 1% | -1% | -8% | -1
COc1cc(S(=O)(=O)NCCOC23CC4CC(CC(C4)C2)C3)c(OC)cc1Cl | -1% | -1% | 6% | 0% | 21µM* | 1
Cc1ccc(C(C)C)c2oc(=O)cc(-c3ccc(-c4ccc(C(F)(F)F)cc4)cc3)c12 | 0% | -1% | -1% | -1% | u | -6
CCCc1nc2ccccc2c(C(=O)OCC(=O)NC(=O)NC)c1CC | x | u | x | x | x | -1
COc1ccc(-n2ncc3c2ncn2nc(Cc4ccccc4)nc32)cc1 | -2% | 0% | x | 4% | u | 1
COc1ccc2c(C)c(CCC(=O)N3CCCCC3)c(=O)oc2c1C | x | 3% | x | x | x | 0
CC1(C)CC2(CC(c3ccccc3)c3ccc(O)cc3O2)NC(=S)N1 (stereo not given) | 11% | u | -1% | 0% | -12% | -1
COc1ccc(C2(c3ccc(OC(C)=O)cc3OC(C)=O)CC(c3ccccc3)NC(=S)N2)cc1 (stereo not given) | u | u | 11% | 6% | 21µM* | 3
CCn1c(COc2ccc(Cl)cc2C)n[nH]c1=S | x | 14µM* | x | x | x | 5
NC(=S)NN=C1CCC(C2CCCCC2)CC1 (stereo not given) | 2% | 35µM* | 7% | 7% | u | -7
SMILES | A549 tox | ALOX12 inh | mIDH1 inhibitor | Nrf2 activator | Nrf2 inh | LDHA inh
CCC(Sc1ccc(Cl)cc1)C(=O)Nc1nnc(-c2cccc([N+](=O)[O-])c2)s1 (stereo not given) | 14% | 17% | 1% | 13µM* | u | -9
COc1ccc(S(=O)(=O)Nc2ccc(Nc3cc(N(C)C)nc(C)n3)cc2)c(C)c1C | x | -29% | x | x | x | 12
O=C(C1CCN(S(=O)(=O)N2CCOCC2)CC1)N1CCN(c2ccccc2F)CC1 | 3% | 0% | -8% | 0% | 2% | -1
O=C(O)c1cc(C(=O)O)c2sc(=O)[nH]c2c1 | x | 5% | x | x | x | 1
CCc1nnc(N2CCN(c3ncnc4c3oc3ccccc34)CC2)s1 | -6% | 0% | 3% | 3% | 10µM* | -10
Cc1cccc(OCC(=O)NNC(=O)c2ccc3c(c2)NC(=O)C(C)S3)c1 (stereo not given) | x | 15% | x | x | x | 9
CCOC(=O)C1=C(CN2CCN(c3ccc(Cl)cc3)CC2)NC(=O)NC1c1ccc(F)cc1 (stereo not given) | u | u | -9% | 7% | u | 1
O=C(NCC(O)c1ccccc1)c1ccc(CNS(=O)(=O)c2ccc(F)cc2)cc1 (stereo not given) | x | u | x | x | x | 11
O=C(CCS(=O)(=O)c1cc2c3c(c1)CCN3C(=O)CC2)Nc1ccc(F)c(Cl)c1 | x | 14µM* | x | x | x | 1
CC1CCCC(N2CCN(Cc3cccc(Cl)c3)CC2)C1 (stereo not given) | x | u | x | x | x | 1
O=C(CCc1ccccc1)NNC(=S)NC(=O)c1ccc(Cl)cc1 | -24% | 13µM* | -9% | 2% | 21µM* | -1
CCOC(=O)c1ccc(NC(=O)CCc2nc(-c3ccc(C)cc3)no2)cc1 | -19% | -15% | 0% | 4% | 15µM* | -5
COC(=O)N1CCc2c(sc(NC(=O)C3COc4ccccc4O3)c2C(N)=O)C1 (stereo not given) | -9% | 18µM* | -6% | 9% | u | -7
OCCC1CN(Cc2cc3ccccc3o2)CCN1Cc1ccc(F)cc1 (stereo not given) | -2% | u | 3% | 0% | 1% | -4
Fc1ccccc1Nc1n[nH]c(=S)s1 | 7% | 25µM* | 3% | 8% | 26% | -2
COc1ccc(Cl)cc1C(=O)NNC(=S)NC(=O)c1cc(-c2ccccc2)nc2ccccc12 | -7% | -17% | 3% | 4% | u | -7
COc1cccc(N2CCN(c3ncnc4c3[nH]c3ccc(F)cc34)CC2C)c1 (stereo not given) | 18µM* | -11% | 2% | -4% | 6.5µM* | -4
COc1cc(C(=O)Nc2ccc(C(=O)c3cccs3)cc2)cc(OC)c1OC | -21% | u | 3% | 4% | 21µM* | 0
CC1C(=O)C2(CCCCC2)C(=O)OC1c1ccc(Cl)cc1 (stereo not given) | x | u | x | x | x | 8
O=[N+]([O-])c1ccc(N/N=C/c2ccccc2O)cc1 | -25% | 3% | 11% | 14% | -22% | -3
O=S(=O)(Nc1nc2ccccc2nc1N1CCCCCC1)c1ccc(Cl)cc1 | x | u | x | x | x | -1
CC(=O)OCCCNc1cc(SCc2ccco2)c2nonc2c1[N+](=O)[O-] | 16µM* | u | -3% | u | -2% | 22
